Test results as given in PubChem BioAssay (EPA / NIEHS).
Records with an inconclusive call do not appear. The source made the active and inactive calls. How the source made its calls: active means hit-call score of the fitted dose curve at least 0.9, where 1 is the maximum; inconclusive means response in the unintended direction; inactive means score below 0.9.

Experiments:
[1] = target: human AKT serine/threonine Kinase 2 (AKT2), AKT2 (gene 208) (UniProt P31751); assay: NVS_ENZ_hAKT2: NovaScreen (NVS) Enzymatic Assay for human AKT serine/threonine Kinase 2 (AKT2) (AID 2283141)
Sequence of human AKT serine/threonine Kinase 2 (AKT2), AKT2 (gene 208) (P31751 whole entry, looked up): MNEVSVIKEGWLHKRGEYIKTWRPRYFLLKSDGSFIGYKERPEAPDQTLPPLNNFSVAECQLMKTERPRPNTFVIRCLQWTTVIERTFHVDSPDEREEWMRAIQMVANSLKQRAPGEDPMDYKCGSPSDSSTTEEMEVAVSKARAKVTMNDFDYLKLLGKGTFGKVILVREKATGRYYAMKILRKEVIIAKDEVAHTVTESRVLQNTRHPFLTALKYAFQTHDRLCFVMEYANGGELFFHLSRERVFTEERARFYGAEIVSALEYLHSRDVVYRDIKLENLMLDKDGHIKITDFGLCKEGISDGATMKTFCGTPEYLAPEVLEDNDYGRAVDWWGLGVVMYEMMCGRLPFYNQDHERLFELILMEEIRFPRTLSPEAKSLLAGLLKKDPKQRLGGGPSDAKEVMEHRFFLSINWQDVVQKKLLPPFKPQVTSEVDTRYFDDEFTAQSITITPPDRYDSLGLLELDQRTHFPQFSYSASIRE
Procedure, shortened: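 Cell-free fluorescence/electrophoretic mobility shift readout of recombinant human AKT2 activity, 1 h after chemical dosing. Duplicate primary screen at 25 uM, then singleton concentration-response up to 50 uM; loss of signal versus DMSO baseline.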

CDK2 (gene 1017) = CDK2 (gene 1017) (UniProt P24941); assay: NVS_ENZ_hCDK2: NovaScreen (NVS) Enzymatic Assay for human Cyclin-Cependent Kinase 2 (CDK2) (AID 2283144)
Description: NVS_ENZ_hCDK2 is a biochemical, single-readout assay that uses extracted gene-proteins in a cell-free assay. Measurements were taken 1 hour after chemical dosing in a 384-well plate.NVS_ENZ_hCDK2 is one of one assay component(s) measured or calculated from the NVS_ENZ_hCDK2 assay. It is designed to make measurements of enzyme activity, a form of enzyme reporter, as detected with fluorescence intensity signals by Fluorescence and electrophoretic mobility shift technology.Data from the assay component NVS_ENZ_hCDK2 was analyzed into 1 assay endpoint. This assay endpoint, NVS_ENZ_hCDK2, was analyzed in the positive analysis fitting direction relative to DMSO as the negative control and baseline of activity. Using a type of enzyme reporter, loss-of-signal activity can be used to understand changes in the enzymatic activity as they relate to the gene CDK2. Furthermore, this assay endpoint can be referred to as a primary readout, because this assay has produced multiple assay endpoints where this one serves a enzymatic activity function. To generalize the intended target to other relatable targets, this assay endpoint is annotated to the kinase intended target family, where the subfamily is serine/threonine kinase. […]

[2] = target: human Caspase 8 (CASP8), CASP8 (gene 841) (UniProt Q14790); assay: NVS_ENZ_hCASP8: NovaScreen (NVS) Enzymatic Assay for human Caspase 8 (CASP8) (AID 2283146)
Sequence of human Caspase 8 (CASP8), CASP8 (gene 841) (Q14790 whole entry, looked up): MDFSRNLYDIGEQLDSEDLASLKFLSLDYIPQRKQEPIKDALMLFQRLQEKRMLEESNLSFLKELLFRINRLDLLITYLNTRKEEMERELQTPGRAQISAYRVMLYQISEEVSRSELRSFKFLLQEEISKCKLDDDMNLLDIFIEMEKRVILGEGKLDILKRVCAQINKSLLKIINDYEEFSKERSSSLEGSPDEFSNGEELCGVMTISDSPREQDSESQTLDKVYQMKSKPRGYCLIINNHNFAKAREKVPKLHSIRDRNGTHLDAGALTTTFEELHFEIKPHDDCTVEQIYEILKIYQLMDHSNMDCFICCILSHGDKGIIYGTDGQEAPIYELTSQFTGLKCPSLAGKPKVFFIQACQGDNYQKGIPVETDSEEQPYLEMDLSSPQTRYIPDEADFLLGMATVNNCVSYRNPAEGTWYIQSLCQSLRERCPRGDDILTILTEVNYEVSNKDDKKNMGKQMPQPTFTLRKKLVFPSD
Procedure, shortened: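 The primary screen tested compounds in duplicate at a single 25 uM concentration, with actives followed up in concentration series. Activity of recombinant (E. coli) protease was measured by fluorescence 1 h post-dose, as signal loss against DMSO.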

[3] = target: human Casein Kinase 1-delta (CK1D), CSNK1D (gene 1453) (UniProt P48730); assay: NVS_ENZ_hCK1D: NovaScreen (NVS) Enzymatic Assay for human Casein Kinase 1-delta (CK1D) (AID 2283148)
Sequence of human Casein Kinase 1-delta (CK1D), CSNK1D (gene 1453) (P48730 whole entry, looked up): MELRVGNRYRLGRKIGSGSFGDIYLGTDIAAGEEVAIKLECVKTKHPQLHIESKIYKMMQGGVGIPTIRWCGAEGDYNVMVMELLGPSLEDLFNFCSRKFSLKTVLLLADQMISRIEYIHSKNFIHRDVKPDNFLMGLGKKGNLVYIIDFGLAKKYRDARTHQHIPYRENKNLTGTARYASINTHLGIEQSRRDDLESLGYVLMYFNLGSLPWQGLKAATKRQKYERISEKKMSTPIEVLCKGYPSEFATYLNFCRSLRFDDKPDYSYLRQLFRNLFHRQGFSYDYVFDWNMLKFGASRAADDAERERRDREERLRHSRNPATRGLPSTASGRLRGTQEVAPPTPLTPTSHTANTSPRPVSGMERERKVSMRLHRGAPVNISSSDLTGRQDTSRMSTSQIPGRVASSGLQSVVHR
Procedure, shortened: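 Recombinant human CK1-delta, cell-free; fluorescent substrate with electrophoretic mobility-shift separation of product, read 1 h after dosing. Single 25 uM duplicate screen, then concentration-response up to 50 uM; loss of signal vs DMSO.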

CC(C)O.CC(C)O.OCCN(CCO)CCO.OCCN(CCO)CCO.[Ti]
AC50 [1]: 3.46 µM (active)
AC50 (CDK2 (gene 1017)): 0.003 µM (active)
AC50 [2]: 1.13 µM (active)
AC50 [3]: 10.8 µM (active)

COc1ccccc1N
outcome [1]: inactive

N#Cc1cccnc1
outcome (CDK2 (gene 1017)): inactive

CCCCCCCCCCCCc1cccc(S(=O)(=O)O)c1
AC50 [3]: 28.6 µM (active)
